Reference: PubChem BioAssay (EPA / NIEHS)
“And” between values parts separate entries of the source, which are not always exact repeats. Equal entries are not always repeated. Some compounds were tested as several samples or in several runs, with calls that do not always agree. The source made the active and inactive calls. The calls were made as follows: active = hit-call score of the fitted dose curve at least 0.9, where 1 is the maximum; inactive = score below 0.9.

What was measured:
[1] = BSK_MyoF_SRB: Viability Assessment in the BioMAP Diversity Plus: MyoF Assay (AID 2284267); details: primary human lung fibroblasts;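 also: total protein by SRB absorbance in parallel cultures as cytotoxicity measure; cells assessed 24 h after compound addition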
Procedure, shortened: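 Cytotoxicity read-out: after 10% TCA fixation, parallel human lung fibroblast cultures were stained with 0.1% SRB at 24 h post-dosing and read at 560 nm; DMSO served as baseline.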

[2] = read-out: TIMP metallopeptidase inhibitor 1 (TIMP1), TIMP1 (gene 7076); test: BSK_MyoF_TIMP1: BioMAP Diversity Plus: MyoF Assay for TIMP metallopeptidase inhibitor 1 (TIMP1) Biomarker Activity (AID 2284269); details: primary human lung fibroblasts
Procedure, shortened: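 Primary human lung fibroblasts, MyoF multiplex system; chemical exposure 24 h; TIMP-1 by ELISA; positive fitting direction vs DMSO control.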

[3] = read-out: Matrix Metallopeptidase 1 (MMP1), MMP1 (gene 4312); test: BSK_MyoF_MMP1: BioMAP Diversity Plus: MyoF Assay for Matrix Metallopeptidase 1 (MMP1) Biomarker Activity (AID 2284268); details: primary human lung fibroblasts
Procedure, shortened: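 Cells: human lung fibroblasts. Exposure: 24 h chemical dosing. Detection: ELISA for MMP1. Analysis: upward fitting against DMSO negative control.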

[4] = read-out: Matrix Metallopeptidase 1 (MMP1), MMP1 (gene 4312); test: BSK_BF4T_MMP1: BioMAP Diversity Plus: BF4T Assay for Matrix Metallopeptidase 1 (MMP1) Biomarker Activity (AID 2284270); details: primary human bronchial epithelial cells with fibroblasts
Procedure, shortened: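 MMP-1 quantified by ELISA in primary human bronchial epithelial/dermal fibroblast co-cultures, 24 hours post-dosing, with DMSO as baseline; parallel sulforhodamine B staining (560 nm) tracks overt cytotoxicity.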

[5] = read-out: Matrix Metallopeptidase 3 (MMP3), MMP3 (gene 4314); test: BSK_BF4T_MMP3: BioMAP Diversity Plus: BF4T Assay for Matrix Metallopeptidase 3 (MMP3) Biomarker Activity (AID 2284271); details: primary human bronchial epithelial cells with fibroblasts
Procedure, shortened: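 MMP-3 level read by ELISA after 24 h chemical exposure of bronchial epithelial cell/dermal fibroblast co-cultures, fitted upward relative to DMSO. Parallel cultures stained with 0.1% SRB after TCA fixation gauge overt cytotoxicity.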

[6] = read-out: Tissue plasminogen activator (tPA), PLAT (gene 5327); test: BSK_BF4T_tPA: BioMAP Diversity Plus: BF4T Assay for Tissue plasminogen activator (tPA) Biomarker Activity (AID 2284272); details: primary human bronchial epithelial cells with fibroblasts
Procedure, shortened: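 tPA level quantified by ELISA at 24 h post-treatment in bronchial epithelial/dermal fibroblast co-cultures, gain of signal scored against DMSO baseline. Parallel cultures stained with 0.1% SRB (560 nm) to flag overt cytotoxicity.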

[7] = read-out: Plasminogen Activator Inhibitor-1 (PAI1), SERPINE1 (gene 5054); test: BSK_BF4T_PAI1: BioMAP Diversity Plus: BF4T Assay for Plasminogen Activator Inhibitor-1 (PAI1) Biomarker Activity (AID 2284273); details: primary human bronchial epithelial cells with fibroblasts
Procedure, shortened: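 PAI-1 levels quantified by ELISA 24 h post-dosing in bronchial epithelial cell plus dermal fibroblast cultures. Signal gain referenced to DMSO baseline. Sulforhodamine B total-protein staining of parallel wells checked cytotoxicity.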

[8] = BSK_BF4T_SRB: Viability Assessment in the BioMAP Diversity Plus: BF4T Assay (AID 2284274); details: primary human bronchial epithelial cells with fibroblasts;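 as to AC50: measured 24 h after compound addition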
Procedure, shortened: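 Cytotoxicity measured as total protein: cells fixed with 10% TCA, stained with 0.1% SRB, read at 560 nm. Bronchial epithelial/dermal fibroblast co-culture, 24 h after dosing, with positive-direction fitting relative to DMSO.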

[9] = read-out: urokinase Plasminogen Activator (uPA), PLAU (gene 5328); test: BSK_BF4T_uPA: BioMAP Diversity Plus: BF4T Assay for urokinase Plasminogen Activator (uPA) Biomarker Activity (AID 2284275); details: primary human bronchial epithelial cells with fibroblasts
Procedure, shortened: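 uPA levels measured by ELISA at 24 hours in BF4T cultures (bronchial epithelial cells plus dermal fibroblasts) and compared with DMSO; cytotoxicity tracked in parallel cultures by sulforhodamine B staining.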

[10] = read-out: Matrix Metallopeptidase 9 (MMP9), MMP9 (gene 4318); test: BSK_BF4T_MMP9: BioMAP Diversity Plus: BF4T Assay for Matrix Metallopeptidase 9 (MMP9) Biomarker Activity (AID 2284276); details: primary human bronchial epithelial cells with fibroblasts
Procedure, shortened: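 MMP-9 levels were measured by ELISA after 24 h exposure of bronchial epithelial cell/dermal fibroblast co-cultures, with DMSO as baseline. Parallel cultures were stained with 0.1% SRB after TCA fixation, read at 560 nm, to flag overt cytotoxicity.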

[11] = read-out: Interleukin-8 (IL8), CXCL8 (gene 3576); test: BSK_IMphg_IL8: BioMAP Diversity Plus: IMphg Assay for Interleukin-8 (IL8) Biomarker Activity (AID 2284277); details: primary human endothelial cells with macrophages
Procedure, shortened: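 IL-8 levels were measured by ELISA 24 h after dosing in primary human venular endothelial cell–macrophage cultures, referenced to DMSO; parallel SRB staining monitored overt cytotoxicity.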

[12] = read-out: Intercellular Adhesion Molecule 1 (ICAM1), ICAM1 (gene 3383); test: BSK_BE3C_ICAM1: BioMAP Diversity Plus: BE3C Assay for Intercellular Adhesion Molecule 1 (ICAM1) Biomarker Activity (AID 2284278); details: primary human bronchial epithelial cells
Procedure, shortened: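 ICAM-1 quantified by ELISA and fitted against DMSO baseline, 24 h post-dosing in BE3C cultures of primary human lung bronchial epithelial cells. Cytotoxicity checked in parallel cultures by total protein SRB staining.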

[13] = read-out: Interferon-inducible T-cell alpha chemoattractant (ITAC), CXCL11 (gene 6373); test: BSK_BE3C_ITAC: BioMAP Diversity Plus: BE3C Assay for Interferon-inducible T-cell alpha chemoattractant (ITAC) Biomarker Activity (AID 2284279); details: primary human bronchial epithelial cells
Procedure, shortened: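 Steps: dose human bronchial epithelial cells with chemical; incubate 24 h; measure I-TAC by ELISA; fit endpoint in positive direction against DMSO control. Cytotoxicity was checked in parallel cultures by SRB staining at harvest.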

[14] = read-out: Interleukin-8 (IL8), CXCL8 (gene 3576); test: BSK_BE3C_IL8: BioMAP Diversity Plus: BE3C Assay for Interleukin-8 (IL8) Biomarker Activity (AID 2284280); details: primary human bronchial epithelial cells
Procedure, shortened: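 Dose human bronchial epithelial cells with chemical; incubate 24 h; quantify IL-8 by ELISA; fit response upward versus DMSO controls.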

[15] = read-out: Epidermal growth factor receptor (EGFR), EGFR (gene 1956); test: BSK_BE3C_EGFR: BioMAP Diversity Plus: BE3C Assay for Epidermal growth factor receptor (EGFR) Biomarker Activity (AID 2284281); details: primary human bronchial epithelial cells
Procedure, shortened: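 ELISA read-out of EGFR levels on human bronchial epithelial primary cells collected 24 h post-dosing. DMSO served as negative control and baseline for gain-of-signal fitting.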

KRT18 (gene 3875) = test: BSK_BE3C_Keratin818: BioMAP Diversity Plus: BE3C Assay for Keratin 818 Biomarker Activity (AID 2284282); details: primary human bronchial epithelial cells
Procedure, shortened: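 ELISA readout of Keratin 8/18 in human primary bronchial epithelial cultures after 24 h chemical exposure, DMSO baseline. Parallel SRB staining (0.1%, TCA-fixed, 560 nm) served as cytotoxicity check.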

[16] = read-out: Matrix Metallopeptidase 9 (MMP9), MMP9 (gene 4318); test: BSK_BE3C_MMP9: BioMAP Diversity Plus: BE3C Assay for Matrix Metallopeptidase 9 (MMP9) Biomarker Activity (AID 2284283); details: primary human bronchial epithelial cells
Procedure, shortened: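 ELISA read-out of MMP-9 after 24 h compound exposure of human lung bronchial epithelial primary cells (BE3C). Fit in gain direction vs DMSO negative control; total protein by SRB in parallel cultures flagged overt cytotoxicity.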

[17] = read-out: Plasminogen activator inhibitor-1 (PAI1), SERPINE1 (gene 5054); test: BSK_CASM3C_PAI1: BioMAP Diversity Plus: CASM3C Assay for Plasminogen activator inhibitor-1 (PAI1) Biomarker Activity (AID 2284284); details: primary human coronary artery smooth muscle cells
[18] = read-out: Monocyte Chemoattractant Protein-1 (MCP1), CCL2 (gene 6347); test: BSK_hDFCGF_MCP1: BioMAP Diversity Plus: hDFCGF Assay for Monocyte Chemoattractant Protein-1 (MCP1) Biomarker Activity (AID 2284285); details: primary human foreskin fibroblasts
Procedure, shortened: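 MCP-1 ELISA readout was taken 24 hours after dosing primary human dermal fibroblasts in the hDFCGF system, with DMSO as baseline. Parallel sulforhodamine B staining of total protein tracked overt cytotoxicity.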

[19] = read-out: Vascular cell adhesion molecule 1 (VCAM1), VCAM1 (gene 7412); test: BSK_IMphg_VCAM1: BioMAP Diversity Plus: IMphg Assay for Vascular cell adhesion molecule 1 (VCAM1) Biomarker Activity (AID 2284286); details: primary human endothelial cells with macrophages
Procedure, shortened: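 ELISA read-out of VCAM-1 on venular endothelial cell/macrophage co-cultures at 24 h post-treatment, with DMSO as baseline and positive-direction fitting. Parallel sulforhodamine B total-protein staining (560 nm) served as the overt cytotoxicity measure.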

Measured: AC50

CCCCCCCCCCCCCC[N+](C)(C)C
active: [1] 5.25 µM | [2] 3.32 µM

C=C(C)C(=O)OCCC(F)(F)C(F)(F)C(F)(F)C(F)(F)C(F)(F)C(F)(F)F
inactive: [1] | [3] | [2] | [4] | [5] | [6] | [7] | [8] | [9] | [10] | [11] | [12] | [13] | [14] | [15] | KRT18 (gene 3875) | [16] | [17] | [18] | [19]
active: KRT18 (gene 3875) 2.19 µM

C[C@@H]1C[C@H]2[C@@H]3CCC4=CC(=O)C=C[C@]4(C)[C@@]3(F)[C@@H](O)C[C@]2(C)[C@@]1(O)C(=O)COP(=O)(O)O
active: [2] 0.562 µM | [11] 309 nM and 884 nM | [14] 1.6 µM and 182 nM | [19] 3.41 µM
inactive: [1] | [3] | [2] | [4] | [5] | [6] | [7] | [8] | [9] | [10] | [12] | [13] | [15] | KRT18 (gene 3875) | [16] | [17] | [18] | [19]

OCCC(F)(F)C(F)(F)C(F)(F)C(F)(F)C(F)(F)C(F)(F)C(F)(F)C(F)(F)F
active: [1] 15.1 µM and 14.7 µM | [2] 13.1 µM and 9.78 µM | [6] 8.17 µM and 7.72 µM | [7] 23.8 µM and 18.6 µM | [8] 27.2 µM and 34.7 µM | [9] 30 µM and 17.7 µM | [10] 28 µM and 16.3 µM | [11] 30 µM and 44.7 µM | [12] 22.2 µM and 46.7 µM | [13] 23.5 µM and 18.4 µM | [14] 12.3 µM and 13.3 µM | [15] 21.8 µM | KRT18 (gene 3875) 24.7 µM and 16.8 µM | [16] 14.2 µM and 30 µM | [17] 44.5 µM and 41 µM | [18] 17.1 µM and 11.3 µM | [19] 45.5 µM and 44.5 µM
inactive: [3] | [4] | [5] | [15]
